Screening results as filed in PubChem BioAssay.
Hits are enriched below; roughly 14% of the tested compounds scored in any of these assays.
Pf growth 48h: P. falciparum growth inhibition at 48 hours (one generation) | P. falciparum luciferase growth in erythrocytes, 48 h | Potency, µM (series often up to 28.7 µM), most hits filed as inhibitors | 310,000 tested, 5.9% active
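Luminescence readout; reporter = integrated firefly luciferase in P. falciparum. RBC culture at 2% hematocrit, 0.1% parasitemia final, 37 C/5% CO2; decreased signal taken as growth inhibition.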
Sm TGR inh: blocks Schistosoma mansoni thioredoxin glutathione reductase; 360,000 tested, 3% active; Potency, µM (titrated, usually from 114 µM), most hits filed as inhibitors; Q962Y6; purified TGR, DTNB reduction, TNB absorbance 405 nm; note: nearly all actives have a fitted effect of over 60% in size
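Kinetic colorimetric format: TGR-catalysed, NADPH-driven DTNB reduction monitored via TNB absorbance. Enzyme dispensed at 20 nM; compound exposure 15 min at room temperature before reaction start.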
Pf growth 96h: inhibits malaria parasite growth, 96 h; P. falciparum luciferase reporter growth, 96 h; Potency, µM (series often up to 28.7 µM), hits mostly inhibitors; 320,000 tested, 6.9% active
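Cell-based qHTS: luciferase-tagged P. falciparum in erythrocytes (2% hematocrit, 0.05% parasitemia final) incubated with compounds for 96 hours, 37 C, 5% CO2; luciferase detection reagent then added and luminescence measured.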
HCMV antiviral: blocks human cytomegalovirus replication. 410,000 tested, 4.5% active. AID 1259415. HFF cells, HCMV-luciferase reporter, 72 h; active compounds read low. activity change, negative = inhibition, % at 57.5 µM; in the data active = activity change below about -60%; inconclusive = no clear call, values can overlap the other calls; inactive = above about -39%
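Luciferase read-out from HCMV-luciferase-infected HFFs (MOI 1 PFU/cell) 72 h post infection at 37C; compounds added after 16 h cell attachment; activity normalized between buffer-only basal and Salinomycin (10uM) inhibitor controls.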
FBPA Giardia inh: blocks Giardia fructose-bisphosphate aldolase activity; Potency, µM (titrated, usually from 59.6 µM), hits mostly inhibitors; 290,000 tested, 0.71% active; purified Giardia FBPA; A8B2U2; note: nearly all actives have a fitted effect of over 55% in size
Target sequence (A8B2U2 whole entry, looked up): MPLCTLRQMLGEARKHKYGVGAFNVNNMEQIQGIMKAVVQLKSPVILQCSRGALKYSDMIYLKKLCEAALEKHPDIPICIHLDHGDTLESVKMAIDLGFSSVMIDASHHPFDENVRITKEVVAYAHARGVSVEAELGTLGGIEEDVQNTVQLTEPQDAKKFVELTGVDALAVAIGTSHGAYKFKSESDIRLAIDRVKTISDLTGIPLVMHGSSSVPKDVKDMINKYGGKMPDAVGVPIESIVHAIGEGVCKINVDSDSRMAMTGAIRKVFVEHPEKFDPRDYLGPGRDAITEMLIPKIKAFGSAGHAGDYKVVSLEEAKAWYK
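Giardia FBPA (40 nM reagent) was preincubated 10 min at RT with compound (up to 57.5 uM final), then substrate plus GAPDH/TPI/NAD/arsenate coupling system with diaphorase/resazurin was added; resorufin fluorescence (525/598 nm) was read after 20 min.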
A number is an active result; 0 = inactive; ? = inconclusive; - = not tested or not shown; ! = a repeat was not active; [ ] = dose if it differs, or a comment. Unless noted, calls come from the whole dose curve; as a rule, active = well fitted curve in the direction sought with a large enough effect; inconclusive = small, poorly fitted or top-dose-only effect, or another doubt; inactive = no such curve, though single readings can be large; an effect the other way counts as inactive or inconclusive.

SMILES	Pf growth 48h	Sm TGR inh	Pf growth 96h	HCMV antiviral	FBPA Giardia inh
CCOCCCNC(=O)c1ccc(N2CCCC2)c(NS(=O)(=O)c2ccc(C)cc2)c1	0	0	0	0	?
O=[N+]([O-])c1ccc(OCC(O)CN(C2CCCCC2)C2CCCCC2)cc1 (centres undefined)	?	0	?	0	0
Cc1ccc(S(=O)(=O)CCC(=O)OCC(=O)N(C)c2ccccc2)cc1	-	-	-	0	-
Cc1cc(Sc2nnc(N)s2)c2ccccc2n1	?	4µM	0	-108	0
CCS(=O)(=O)c1oc(-c2ccc(F)cc2)nc1S(=O)(=O)c1ccc(Br)cc1	-	0.63µM	-	-99	-
COC(=O)c1ccc(N)cc1O	-	0	10µM	0	0
CC1(C)CC(=O)C2=C(C1)NC1=C(C(=O)c3ccccc31)C2c1ccc(Cl)cc1 (centres undefined)	?	0	?	-100	0
Cc1cccc(OCC(=O)Nc2ccc3c(c2)nc(CN2CCCCC2)n3C)c1	0	0	0	?	0
CC1(C)CC(=O)c2c(O)cc(OCc3ccc(Br)cc3)cc2O1	-	0	0	-108.6	0
CC(C)c1cccc(-c2nc3c(NC4CCC(O)CC4)nccc3[nH]2)c1 (centres undefined)	-	-	-	0	-
Clc1ccccc1Nc1nc(-c2cccnc2)cs1	0	0	0	0	0
Cc1ccc2oc(C(=O)N(Cc3cccc(F)c3)C3CCS(=O)(=O)C3)c(C)c2c1 (centres undefined)	-	0	-	0	-
Cc1cc(OCC(=O)N2CCc3ccccc3C2)c(C)cc1Br	0	0	0	0	0
Cc1nn(-c2ccccc2)c2nc(-c3ccco3)cc(C(=O)O)c12	?	?	0	0	0
CNc1c([N+](=O)[O-])cnn1-c1ccccn1	0	-	0	0	0
CCC(C)(C)NC(=O)C(c1ccc(OC)cc1)N(C(=O)CCC(=O)Nc1cc(C)on1)c1cc(OC)ccc1OC (centres undefined)	?	0	0	0	0
Cc1coc2c(C)c3oc(=O)c(CCC(=O)N4C[C@H]5C[C@@H](C4)c4cccc(=O)n4C5)c(C)c3cc12	3.3µM	0	?	?	0
CCC(C(=O)OCC(=O)Nc1ccc(C)c(S(=O)(=O)N2CCOCC2)c1)c1ccccc1 (centres undefined)	?	0	?	0	-
COc1ccc(C2=CC(=O)OC3(CCCCC3)O2)cc1	4.15µM	0	?	0	0
Cc1ccc2nc(CN3CCN(S(=O)(=O)c4ccc(F)cc4)CC3)oc2c1	-	0	-	0	-
Cc1ccc(NC(=O)COC(=O)c2cccc3c(=O)c(C)c(-c4ccccc4)oc23)cc1	0	0	0	0	0
COc1ccc(CCNS(=O)(=O)c2ccc3c(c2)oc(=O)n3C)cc1OC	0	0	0	0	0
COC(=O)C[C@@H]1CC[C@@H](NC(=O)Nc2cc(F)ccc2F)[C@@H](CO)O1	-	-	-	0	-
NC(N)=N/N=C/c1c(Cl)cccc1Cl	13µM	0	3.7µM!	-73!	0
CCOc1ccc(NC(=O)c2ccc(OCC3CCCO3)cc2)cc1S(=O)(=O)N(CC)CC (centres undefined)	10µM	0	10µM	0	-
SMILES	Pf growth 48h	Sm TGR inh	Pf growth 96h	HCMV antiviral	FBPA Giardia inh
COc1ccc(/C=N\N=C(N)N)cc1	?	0	0	?	0
CCn1cc(C(=O)NCCc2ccccc2)c(=O)c2cc(S(=O)(=O)N3CCc4ccccc4C3)ccc21	-	0	-	0	-
O=C(CSc1nnc(Cc2cc(=O)[nH]c(=O)[nH]2)n1-c1ccc(Cl)cc1)N1CCc2ccccc21	2.9µM	0	?	-	0
Clc1cccc(C=NC=Nc2cccc(Cl)c2)c1	-	-	-	-	0
CCCn1c(-c2ccc(F)cc2)nc2c(N3CCCN(Cc4ccccc4)CC3)nc(C)nc21	-	-	-	-	0
CCN(CC)S(=O)(=O)c1ccc(NC(=O)c2ccc(OCC3CCCO3)cc2)cc1 (centres undefined)	9.3µM	0	9.3µM	-90	-
O=C(/C=C/c1ccco1)NC(=S)Nc1cccc([N+](=O)[O-])c1	0	45µM	0	0	0
CCCCNC(=O)c1cccc2c(=O)c(C)c(-c3ccccc3)oc12	0	0	?	-68	0
CC1CC(C)CN(S(=O)(=O)c2ccc3c(c2)CC(C)N3C(=O)C2CCC2)C1 (centres undefined)	10µM	0	?	?	0
CC(C)C(=O)NC(c1cccc([N+](=O)[O-])c1)c1c(O)ccc2ccccc12 (centres undefined)	4.7µM	-	0	0	0
CC(C)n1nc(C(=O)Nc2cccc(S(=O)(=O)N3CCOCC3)c2)c2ccccc2c1=O	?	0	10µM	0	-
CCCC(C(=O)Nc1cccc(S(=O)(=O)N2CCCC2)c1)c1ccccc1 (centres undefined)	?	0	10.4µM	?	-
Cc1ccc2nc(-c3ccc(Br)cc3)cc(C(=O)NCC3CCCO3)c2c1 (centres undefined)	-	-	-	-100.5	-
Cc1c(C(=O)N2CCN(Cc3ccc4c(c3)OCO4)CC2)sc2ncnc(N3CCN(c4ccccc4)CC3)c12	0	0	?	-86	0
Cc1cc(C)cc(OCC(=O)N/N=C/c2ccc([N+](=O)[O-])o2)c1	9.3µM	?	0	?	0
Cc1cccc(NC(=O)c2ccc(OCC3CCCO3)cc2)c1C (centres undefined)	0	0	0	0	0
Cc1cc(C(=O)COC(=O)Cc2n[nH]c(=O)c3ccccc23)c(C)n1-c1cccc(C(F)(F)F)c1	9.28µM	0	2.94µM	0	0
Fc1ccc(-c2[nH]ncc2CN2CCN(c3ccc(F)cc3)CC2)cc1	0	0	0	0	0
O=C(O)c1cc(-c2ccco2)nn1-c1ccc(Cl)cc1	0	5.01µM	0	0	0
CCCCc1cc(=O)oc2cc(OCC(=O)N3CCC(C(=O)O)(c4ccccc4)CC3)ccc12	?	0	?	0	?
CSc1nc2sc3c(c2c(=O)n1-c1ccc(F)c(Cl)c1)CCN(C(C)=O)C3	-	0	-	0	-
Cc1ccccc1CN1CCN(C(=O)c2cccc3ccccc23)CC1	12µM	0	0	0	?
COCCCNC(=O)Cn1c(=O)oc2cc(S(=O)(=O)N3CC(C)CC(C)C3)ccc21 (centres undefined)	?	0	0	0	0
Cc1ccc(C(=O)NC(=C(Cl)Cl)S(=O)(=O)c2ccc(Cl)cc2)cc1	0	-	0	0	0
O=C(Nc1ccncc1)C1CCN(S(=O)(=O)c2cccc(C(F)(F)F)c2)CC1	13µM	0	9.3µM	0	-
Cc1cc(OC(C)C(=O)N(Cc2ccco2)Cc2ccco2)cc(C)c1Cl (centres undefined)	-	0	-	0	-
O=C1C2C3C=CC(CC3)C2C(=O)N1c1ccccc1 (centres undefined)	0	?	?	0	0
O=C(NCCOc1nc(N2CCCCC2)nc(N2CCOCC2)n1)Nc1ccccc1	0	0	-	-77.4	0
